Experimental data from the supplement of paper PMC11219838.
A number with no mark means an inactive call.

Test system: Caenorhabditis elegans dauer (daf-2(e1370))
Assay: proportion of mobile C. elegans dauer larvae relative to DMSO control (fraction of DMSO control); higher = more viable, less nematicidal, active = 0.63 or less; extreme values may be limits of the assay
Settings: 60 µM; 5 days; temperature: 20 °C
Procedure, shortened: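 Synchronized C. elegans daf-2(e1370) larvae were held at 25 °C for 48 h on MYOB plates with E. coli OP50 to form dauers, and about 20 dauers were added per 96-well well in liquid NGM. Compound was pinned to 60 µM final (0.6% v/v DMSO), and sealed plates were shaken at 200 rpm for 5 days at 20 °C. The proportion of mobile worms was scored under a dissection microscope relative to DMSO controls and averaged over two biological replicates.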

Row | Structure (SMILES) | proportion of mobile C. elegans dauer larvae
1 | COc1cccc(-c2nc(-c3ccc(C)cc3)no2)c1 | 0 (active)
2 | O=C(CSc1nnc(-c2ccco2)o1)Nc1ccc(F)cc1 | 1
3 | COc1nc(-c2ccccc2)ccc1-c1noc(-c2ccccc2C)n1 | 1
4 | COc1ccc(OCc2nc(-c3cccc(Br)c3)no2)cc1 | 1
5 | Cc1ccc(-c2noc(-c3ccc(Cl)cc3)n2)cc1 | 1
6 | COc1ccc(-c2noc(COc3ccc(C)cc3Br)n2)cc1 | 1
7 | CC(C)c1ccc(OCc2nc(-c3ccncc3)no2)c(Br)c1 | 1
8 | Clc1ccc(CSc2nnc(-c3ccc(Cl)cc3)o2)cc1 | 1
9 | Cn1cc(C(=O)CSc2nnc(-c3cccc(Cl)c3)o2)c2ccccc21 | 1

Test system: Ditylenchus dipsaci
Assay: proportion of mobile D. dipsaci (mixed stage) relative to DMSO control (fraction of DMSO control); higher = more viable, less nematicidal, active = 0.86 or less; extreme values may be limits of the assay
Settings: 60 µM; 5 days; temperature: 20 °C
Procedure, shortened: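 Mobility values are relative to DMSO controls and are averages of two biological replicates. For each well of a 96-well plate, about 20 D. dipsaci worms, grown on pea plants in Gamborg B-5 agar and funnel-extracted into water, were dispensed in distilled water. Plates received pinned compound at 60 µM final with 0.6% v/v DMSO and were sealed and shaken at 200 rpm for 5 days at 20 °C before 2 µL 1 M NaOH was added and mobile worms were scored by microscope.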

Row | Structure (SMILES) | proportion of mobile D. dipsaci
10 | COc1nc(C)ccc1-c1noc(-c2ccc(C(C)(C)C)cc2)n1 | 1
11 | Cc1cc(Cl)ccc1OCc1nc(-c2ccc(F)cc2)no1 | 1
12 | COc1ccc(-c2noc(C34CC5CC(CC(C5)C3)C4)n2)cc1 | 1
13 | COc1ccccc1NC(=O)CSc1nnc(-c2cccc3ccccc23)o1 | 1
14 | Cc1cc(Br)ccc1OCc1nc(-c2cccnc2)no1 | 1
15 | O=C(NC1CCCCC1)c1ccccc1-c1nc(-c2ccc(F)cc2)no1 | 1
16 | Cc1ccc(-c2noc(-c3ccccc3OCC(N)=O)n2)cc1 | 1
17 | O=C(c1ccccc1-c1nc(-c2ccc(F)cc2)no1)N1CCCC1 | 1
18 | O=C(CSc1nnc(-c2ccco2)o1)Nc1cc(Cl)ccc1Cl | 1
19 | Cc1cccc(-c2noc(COc3ccc(C)cc3C)n2)c1 | 1
20 | C=C(C)COc1ccc(-c2nc(-c3cccnc3)no2)cc1 | 1
21 | Clc1ccc(-c2nc(-c3ccncc3)no2)c(Cl)c1 | 1
22 | Cc1ccc(C)c(OCc2nc(-c3ccccc3Cl)no2)c1 | 1
23 | Brc1ccc(-c2noc(-c3ccco3)n2)cc1 | 0.875
24 | Cc1cccc(-c2nc(-c3ccc4c(c3)OCO4)no2)c1 | 1
25 | COc1ccc(-c2nnc(SCC(=O)Nc3ccc(Br)cc3C(C)C)o2)cc1 | 1
26 | Cc1ccc(OCc2nc(-c3ccncc3)no2)c(Br)c1 | 1
27 | Cc1ccccc1-c1nnc(SCc2ccccc2Cl)o1 | 1
28 | CCCc1ccc(-c2ccc(-c3nc(-c4ccccn4)no3)cc2)cc1 | 1
29 | Cc1cccc(-c2noc(-c3ccc4c(c3)OCO4)n2)c1 | 1

Row | Structure (SMILES) | proportion of mobile D. dipsaci
30 | CC(C)(C)C(=O)CSc1nnc(-c2ccc(Cl)cc2Cl)o1 | 1
31 | Cc1cccc(-c2noc(C3CCCCC3)n2)c1 | 1
32 | c1ccc(CSc2nnc(-c3ccccc3)o2)cc1 | 0.864
33 | CC(=O)c1c(C)cc(C)c(CSc2nnc(-c3ccco3)o2)c1C | 1
34 | O=C(Nc1ccccc1-c1nc(-c2cccnc2)no1)c1cccs1 | 1
35 | Cc1ccc(CSc2nnc(-c3cccc(Br)c3)o2)c(C)c1 | 1
36 | O=C(CSc1nnc(-c2cccc(Br)c2)o1)NC1CCCCC1 | 1
37 | COc1ccccc1OCc1nc(-c2ccccc2)no1 | 1
38 | COc1ccc(-c2nnc(SCc3ccc(C#N)cc3)o2)cc1 | 1
39 | CC(Sc1nnc(-c2ccccc2)o1)C(=O)Nc1nccs1 (stereo not drawn) | 1
40 | COc1cccc(-c2nc(-c3ccc(C)cc3)no2)c1 | 1
41 | O=C(CSc1nnc(-c2ccco2)o1)Nc1ccc(F)cc1 | 1
42 | COc1nc(-c2ccccc2)ccc1-c1noc(-c2ccccc2C)n1 | 1
43 | COc1ccc(OCc2nc(-c3cccc(Br)c3)no2)cc1 | 1
44 | Cc1ccc(-c2noc(-c3ccc(Cl)cc3)n2)cc1 | 1
45 | COc1ccc(-c2noc(COc3ccc(C)cc3Br)n2)cc1 | 1
46 | CC(C)c1ccc(OCc2nc(-c3ccncc3)no2)c(Br)c1 | 1
47 | Clc1ccc(CSc2nnc(-c3ccc(Cl)cc3)o2)cc1 | 1
48 | Cn1cc(C(=O)CSc2nnc(-c3cccc(Cl)c3)o2)c2ccccc21 | 1
